High-throughput results deposited in PubChem by several laboratories.
APP transl inh: APP translation inhibition; SH-SY5Y APP 5'UTR-luciferase reporter, luminescence; inhibition, % at 2 µM; 0.82% of 190,000 active; AID 1285;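 active = inhibition above a set limit, derived from the sample mean plus 3 SD, cut at about 45% in these data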
Ba/F3 V617F tox: lowers viability of Ba/F3 cells expressing EpoR and JAK2V617F; inhibition, % at 5.6 µM; ATP luminescence; 1.1% of 220,000 active;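 active = inhibition above the campaign mean plus 3 SD over all tested compounds, cut at about 24% in these data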;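 also: cytokine-independent growth of Ba/F3 cells driven by EpoR plus mutant JAK2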
BaF3 tox: counter-screen for JAK2V617F inhibitors: parental Ba/F3 viability inhibitors. CellTiter-Glo ATP luminescence. inhibition, % at 5.6 µM. 1.1% of 220,000 active;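 active = inhibition above a per-campaign cutoff, the mean inhibition of all tested compounds plus 3 SD, cut at about 27% in these data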
KLF5 inh: inhibitors of KLF5 expression | DLD-1 KLF5 promoter-luciferase reporter, luminescence | inhibition, % at 5 µM | 0.23% of 290,000 active | AID 1700;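 active = inhibition above a per-plate limit of that plate's mean compound inhibition plus 3 SD, cut at about 60% in these data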;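 also: higher means less KLF5 promoter-driven luciferase light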
IEC-6 tox: IEC-6 cytotoxicity, counter-screen for KLF5 inhibitors; luminescence viability; inhibition, % at 5 µM; 0.78% of 290,000 active; AID 1825; in the data active = inhibition above about 22%
BaF3 parental 2: parental Ba/F3 viability inhibition for JAK2V617F counter-screen. shares compounds with Ba/F3 V617F tox. CellTiter-Glo luminescence; cells kept alive by added IL-3. inhibition, % at 5.6 µM. 31% of 580 active;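 active = cell growth inhibition above the hit limit set in the earlier mutant JAK2 cell screen, cut at about 27% in these data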
JAK2V617F conf: Ba/F3 EpoR-JAK2V617F viability loss, confirmation. shares compounds with Ba/F3 V617F tox. CellTiter-Glo luminescence. inhibition, % at 5.6 µM. 66% of 580 active. AID 1521;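 active = mean inhibition above the hit cutoff derived in the earlier primary screen, cut at about 25% in these data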;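 also: higher means lower luminescence from reduced cell ATP and viability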
Of the large screens only hits and unclear results are named; the others gave an inactive call (follow-up assays come after a bar, where shown). Most compounds without a hit are left out; they make up all but 1.9% or so of the library.

Oc1ccc(-c2csc(-c3ccccc3)n2)cc1O	Ba/F3 V617F tox 57.4 | BaF3 parental 2 26.7 | JAK2V617F conf 93.5
NC(=O)c1ccccc1NC(=S)NC(=O)CCc1ccccc1	APP transl inh 70.8, Ba/F3 V617F tox 46.6, KLF5 inh 68.1, IEC-6 tox 60.3 | BaF3 parental 2 inactive | JAK2V617F conf 91.1
COc1ccc(NC(=O)n2ncc3c(C)cccc32)cc1OC	none (no result: APP transl inh, Ba/F3 V617F tox, BaF3 tox)
Cc1ccc(C23CC4CC(CC(CC(=O)N5CCOCC5)(C4)C2)C3)cc1	Ba/F3 V617F tox 96.8 | BaF3 parental 2 inactive | JAK2V617F conf inactive
CCOc1ccc(C(=O)C(CN2CCOCC2)c2ccccc2)cc1 (stereo unspecified)	APP transl inh 67.3, Ba/F3 V617F tox 59.1 | BaF3 parental 2 inactive | JAK2V617F conf 98.2
CCOC(=O)N1CCN(C(=O)c2cc(-c3ccc(OCC)cc3)nc3ccccc23)CC1	APP transl inh 78.4, Ba/F3 V617F tox 68.2, IEC-6 tox 23.9 | BaF3 parental 2 69.2 | JAK2V617F conf 94.0
CCOc1ccc2nc(SCC(=O)NC(=O)C(C)C)sc2c1	Ba/F3 V617F tox 51.0 | BaF3 parental 2 inactive | JAK2V617F conf inactive
Oc1ccc(Cl)cc1CNc1ccc(Br)cn1	Ba/F3 V617F tox 26.9 | BaF3 parental 2 inactive | JAK2V617F conf 30.9
O=C(NCCCN1CCOCC1)C1COc2ccccc2O1 (stereo unspecified)	none
CCN(CC)CCN(Cc1cc2ccc(C)c(C)c2[nH]c1=O)C(=S)NCc1ccco1	none
C=CCNC(=O)c1sc(-c2ccccc2)nc1C	none
Cc1cccc(N(Cc2ccccc2)C(=O)CCl)c1	Ba/F3 V617F tox 56.9 | BaF3 parental 2 inactive | JAK2V617F conf 97.9
O=C(N=C1SC2CS(=O)(=O)CC2N1Cc1ccccc1Cl)C1CC1 (stereo unspecified)	none (no result: APP transl inh, Ba/F3 V617F tox, BaF3 tox)
COc1ccccc1CC(=O)NNS(=O)(=O)c1ccc([N+](=O)[O-])cc1	none
O=C1CSc2ccc(S(=O)(=O)N3CCN(c4ccccc4F)CC3)cc2N1	none (no result: APP transl inh, Ba/F3 V617F tox, BaF3 tox)
COc1ccc(N(C)S(=O)(=O)c2cccc(C(=O)Nc3ccc(-n4cnnn4)cc3)c2)cc1	Ba/F3 V617F tox 40.4 | BaF3 parental 2 inactive | JAK2V617F conf 25.6
O=C(NCCCn1ccnc1)c1ccc(Cl)s1	none (no result: APP transl inh, Ba/F3 V617F tox, BaF3 tox)
CC1CCN(c2c(NCC3CCC(C(=O)NCc4ccccc4Cl)CC3)c(=O)c2=O)CC1 (stereo unspecified)	none
OC1(c2ccc(Cl)c(Cl)c2)C[n+]2ccccc2N1Cc1ccccc1 (stereo unspecified)	Ba/F3 V617F tox 34.4 (no result: APP transl inh) | BaF3 parental 2 inactive | JAK2V617F conf 47.7
CC(=O)Nc1ccc(S(=O)(=O)N(C)c2ccccc2)cc1	none
COc1ccc(C(=O)/C=C/Nc2ccc(S(=O)(=O)Nc3cccc(C(C)=O)c3)cc2)cc1	Ba/F3 V617F tox 31.4 | BaF3 parental 2 inactive | JAK2V617F conf 29.9
O=C(Cn1cc(S(=O)(=O)Cc2cccc(F)c2)c2ccccc21)N1CCOCC1	none (no result: APP transl inh, Ba/F3 V617F tox, BaF3 tox)
O=C(COc1ccccc1Cl)Nc1cnn(Cc2ccccc2)c1	none
Cc1cc(NC(=O)c2ccccc2Cl)c(C(C)C)cc1O	none
Cc1nc([N+](=O)[O-])c(Br)n1CC(=O)c1ccc2ccccc2c1	Ba/F3 V617F tox 43.5 | BaF3 parental 2 inactive | JAK2V617F conf 76.5
CC(C)(C)SCCNS(=O)(=O)c1ccccc1	Ba/F3 V617F tox 99.4 | BaF3 parental 2 inactive | JAK2V617F conf inactive
Cc1cc(C(=O)Nc2cnc3ccccc3c2)ccc1[N+](=O)[O-]	Ba/F3 V617F tox 27.5 | BaF3 parental 2 inactive | JAK2V617F conf inactive
CCOC(=O)c1c(NC(=O)CSc2nc3nc(C)cc(C)n3n2)sc(CC)c1C	none
Cc1ccc(-c2c[n+](CC(=O)OCc3ccccc3)c3n2CCC3)cc1	none
C=CCN1C(=O)C2C(C(=O)NC3CCCC3)C3C=CC2(O3)C1C(=O)NC1CCCC1 (stereo unspecified)	none (no result: APP transl inh, Ba/F3 V617F tox, BaF3 tox)
COC(=O)CNC(=O)COC(=O)Cc1ccc(Cl)cc1	none
CCS(=O)(=O)N1CCCC(c2nc(-c3cccc(OC)c3)no2)C1 (stereo unspecified)	BaF3 tox 96
CN1/C(=C\C(=O)c2cccc(S(=O)(=O)N3CCCCC3)c2)C(C)(C)c2ccccc21	none
CSCc1cc(N(C)C)nc(SCc2ccc(Cl)c(Cl)c2)n1	Ba/F3 V617F tox 41.5 | BaF3 parental 2 inactive | JAK2V617F conf inactive
COc1ccc(N2CC(C(=O)N/N=C/c3ccc([N+](=O)[O-])cc3)CC2=O)cc1 (stereo unspecified)	none
O=C(NCc1ccccc1)C(c1ccccc1F)N(C(=O)c1csnn1)C1CCCC1 (stereo unspecified)	none (no result: APP transl inh, Ba/F3 V617F tox, BaF3 tox)
Cc1cccc(CN(C(=S)Nc2c(C)cccc2C)c2cccnc2)c1	Ba/F3 V617F tox 102.5 | BaF3 parental 2 inactive | JAK2V617F conf inactive
Cc1ccc(Cl)cc1N1CCN(CC(O)COCc2ccco2)CC1 (stereo unspecified)	Ba/F3 V617F tox 98.5 | BaF3 parental 2 inactive | JAK2V617F conf inactive
O=[N+]([O-])c1cc(CN2CCCC2)c2cccnc2c1O	none
C=CCSc1nc2sc(C)c(C)c2c(=O)n1CC=C	none
COC(=O)c1[nH]c2ccc(Br)cc2c1NC(=O)CN1CCN(C2CCCCC2)CC1	Ba/F3 V617F tox 45.9 | BaF3 parental 2 inactive | JAK2V617F conf inactive
O=C(CSc1nc2ncc(Cl)cc2[nH]1)c1ccc2c(c1)OCO2	Ba/F3 V617F tox 87.9 (no result: APP transl inh) | BaF3 parental 2 inactive | JAK2V617F conf inactive
Cc1ccc(OCCOC(=O)Cn2nc(C)c([N+](=O)[O-])c2C)cc1	Ba/F3 V617F tox 26.1 | BaF3 parental 2 inactive | JAK2V617F conf inactive
Cn1cc(CN2CCC[C@H]2CO)c(-c2cccc(Cl)c2)n1	none
Nc1nn(-c2ccccc2)c(N)c1N=Nc1ccccc1F	Ba/F3 V617F tox 35.6, IEC-6 tox 23.5 | BaF3 parental 2 36.5 | JAK2V617F conf 69.2
COCCOC(=O)C1=C(C)N(c2ccccc2)C(=O)NC1c1cccc([N+](=O)[O-])c1 (stereo unspecified)	Ba/F3 V617F tox 33.6 | BaF3 parental 2 inactive | JAK2V617F conf inactive
CC(=O)NCCc1nc2ccccc2n1Cc1cccc(C)c1	none (no result: APP transl inh)
CS(=O)(=O)N(CC(=O)N1CCc2ccccc2C1)c1ccc2c(c1)OCO2	BaF3 tox 93
Cc1nc(Nc2ccc3c(c2)OCCO3)c2oc3ccccc3c2n1	Ba/F3 V617F tox 59.5 | BaF3 parental 2 inactive | JAK2V617F conf inactive
COc1c(Cl)cc(C(=O)NN)cc1Cl	APP transl inh 92.2, Ba/F3 V617F tox 42.0, IEC-6 tox 52.4 | BaF3 parental 2 inactive | JAK2V617F conf inactive
Cc1csc(NC(=O)c2cc3c(C)nn(Cc4ccccc4Cl)c3s2)n1	Ba/F3 V617F tox 35.9 | BaF3 parental 2 inactive | JAK2V617F conf 27.5
COCCCN=C1NN=C(c2cc(C)n(Cc3ccco3)c2C)CS1	APP transl inh 94.3, Ba/F3 V617F tox 79.0 | BaF3 parental 2 78.0 | JAK2V617F conf 96.9
CCn1c(=S)sc2c(=O)n(-c3ccccc3)c(SCC(=O)NCc3ccco3)nc21	none
O=C(Nc1cccnc1)c1ccc(-c2ccccc2)cc1	none
COCc1cc(=O)[nH]c(SCC(=O)Nc2ccccc2)n1	Ba/F3 V617F tox 95 | BaF3 parental 2 inactive | JAK2V617F conf inactive
Oc1ccc(C=Nc2cccc3ncccc23)c(O)c1	Ba/F3 V617F tox 51.7 | BaF3 parental 2 inactive | JAK2V617F conf inactive
